In PubChem BioAssay AID779 (Sanford-Burnham Center for Chemical Genomics, 2007):
Values without a mark were called inactive. How the calls were made is not given here.

Assay: PLAP enzyme activity inhibition – biochemical, colorimetric, counter-screen, dose response (AID 779)
Settings: colorimetric OD read-out
CC(C)(C)C(=O)c1sc2nc(-c3cccs3)cc(C(F)(F)F)c2c1N showed an IC50 of over 50 µM.
With C/C(=C\C(=O)c1ccccc1)NNc1nc2ccccc2s1 the IC50 was over 50 µM.
CCOc1ccc(S(=O)(=O)N(CC(=O)N/N=C/c2ccc(-c3ccc([N+](=O)[O-])cc3)o2)c2ccccc2)cc1 gave an IC50 of over 50 µM.
Work on CS(=O)(=O)N(CC(=O)Nc1cccc(Cl)c1)c1ccccc1Cl yielded an IC50 of over 50 µM.
In the case of CCCN1C(=O)/C(=C/C=C2\N(CC)c3ccccc3C2(C)C)SC1=S, the IC50 is reported as over 50 µM.
For COc1cc(/C=C2\SC(=S)N(Nc3ncc(C(F)(F)F)cc3Cl)C2=O)cc(OC)c1OC, the IC50 was over 50 µM.
For Cn1c(=O)[nH]c(=O)c2c1nc1n2CCN1Cc1ccccc1, the IC50 was over 50 µM.
CCCCN(CCCC)C1=Nc2ccccc2N/C1=C(/C#N)C(=O)OCC gave an IC50 of over 50 µM.
With O=[N+]([O-])c1ccc(N(c2ccccc2)c2ccccc2)cc1 the IC50 was over 50 µM.
With Cc1occc1-c1nnc(SCC(=O)Nc2ccccc2-c2ccccc2)n1C the IC50 was over 50 µM.
Work on CCCn1nc(-c2ccccc2)c2nc3ccccc3nc21 yielded an IC50 of over 50 µM.
CC1(C)CCCN(C(=O)c2coc(=O)c(Br)c2)C1 gave an IC50 of over 50 µM.
CCCCn1nc(-c2ccccc2)c2nc3ccccc3nc21 showed an IC50 of over 50 µM.
For Nc1ccc(Br)c2c1C(=O)c1ccccc1C2=O, the IC50 was over 50 µM.
With COc1cc(C(Nc2ccccn2)c2ccc3ccc(C)nc3c2O)cc(OC)c1O (stereo unspecified) the IC50 was over 50 µM.
For CCn1c(COc2ccccc2C)nnc1SCC(=O)Nc1cc(C)on1, the IC50 was over 50 µM.
For O=C(Nc1cccc2ccccc12)/C(=C/c1ccc([N+](=O)[O-])cc1)NC(=O)c1ccccc1, the IC50 was over 50 µM.
Cc1ccc2cc(C=C(C#N)C#N)c(N3CCCCC3)nc2c1 gave an IC50 of over 50 µM.
Molecule O=C(NCc1ccccc1)c1ccc2nc(-c3ccco3)c(-c3ccco3)nc2c1 has an IC50 of over 50 µM.
Molecule Cc1ccc(C)c(N(CC(=O)N/N=C/c2ccc(-c3ccc([N+](=O)[O-])cc3)o2)S(=O)(=O)c2ccccc2)c1 has an IC50 of over 50 µM.
With COc1ccc(C(c2nnnn2Cc2cccs2)N2CCN(c3ccccc3F)CC2)cc1 (stereo unspecified) the IC50 was over 50 µM.
With CCOC(=O)C1=C(C)N=c2s/c(=C/c3ccco3)c(=O)n2C1c1cccc(OC)c1 (stereo unspecified) the IC50 was over 50 µM.
For COc1ccc(Cc2nnc(NC(=O)Cc3cccs3)s2)cc1, the IC50 was over 50 µM.
Molecule Cc1ccc2cc(/C=C3\N=C(c4ccccc4)OC3=O)c(N3CCOCC3)nc2c1 has an IC50 of over 50 µM.
Molecule CCOC(=O)c1c(NC(C)=O)sc2c1CCC(C=O)=C2Sc1ccccc1 has an IC50 of over 50 µM.
Work on C=CCOC(=O)c1cc(-c2ccc(/C=C3\C(=O)NC(=O)C(C#N)=C3C)o2)ccc1Cl yielded an IC50 of over 50 µM.
For COc1ccc(-n2c(NC(=O)c3ccc(Br)o3)c(C#N)c3nc4ccccc4nc32)cc1, the IC50 was over 50 µM.
Molecule Cc1nn(-c2ccccc2)c2c1C(c1cccnc1)N1C=C(S(=O)(=O)N3CCCCC3)C=CC1=N2 (stereo unspecified) has an IC50 of over 50 µM.
O=C(NCCc1ccccc1)c1ccc2nc(-c3ccco3)c(-c3ccco3)nc2c1 showed an IC50 of over 50 µM.
For Cc1cccc2cc(/C=C3\N=C(c4ccccc4)OC3=O)c(N3CCOCC3)nc12, the IC50 was over 50 µM.
For O=[N+]([O-])c1ccc(N2N=C(c3ccco3)CC2c2ccccc2)cc1 (stereo unspecified), the IC50 was over 50 µM.
